Laboratory results published in the supplement of paper PMC3545927.
The other results are listed elsewhere or left out. How many sequences the whole screen found active is unknown.

Biological target: furin, P09958
Assay: furin cleavage Z-score vs untreated control; higher = more cleavage, active = 3.5 or more, inactive = 1 or less, 8 variable residues between constant flanks
In short: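 Furin cleavage was scored on 8-mer peptides joined to a cDNA oligonucleotide and bound to magnetic beads at the N-terminus. Digestion with purified furin (1:10 enzyme:substrate, 0.01 ml, 50 mM HEPES pH 7.5, CaCl2, NaCl) lasted 7.5, 15 or 30 min. Freed DNA was tagged with adapters by PCR, sequenced and counted; the cleavage Z-score is the lowess-adjusted log count versus furin-free reactions, scaled by median absolute deviation.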

furin, P09958, sequence (P09958 whole entry): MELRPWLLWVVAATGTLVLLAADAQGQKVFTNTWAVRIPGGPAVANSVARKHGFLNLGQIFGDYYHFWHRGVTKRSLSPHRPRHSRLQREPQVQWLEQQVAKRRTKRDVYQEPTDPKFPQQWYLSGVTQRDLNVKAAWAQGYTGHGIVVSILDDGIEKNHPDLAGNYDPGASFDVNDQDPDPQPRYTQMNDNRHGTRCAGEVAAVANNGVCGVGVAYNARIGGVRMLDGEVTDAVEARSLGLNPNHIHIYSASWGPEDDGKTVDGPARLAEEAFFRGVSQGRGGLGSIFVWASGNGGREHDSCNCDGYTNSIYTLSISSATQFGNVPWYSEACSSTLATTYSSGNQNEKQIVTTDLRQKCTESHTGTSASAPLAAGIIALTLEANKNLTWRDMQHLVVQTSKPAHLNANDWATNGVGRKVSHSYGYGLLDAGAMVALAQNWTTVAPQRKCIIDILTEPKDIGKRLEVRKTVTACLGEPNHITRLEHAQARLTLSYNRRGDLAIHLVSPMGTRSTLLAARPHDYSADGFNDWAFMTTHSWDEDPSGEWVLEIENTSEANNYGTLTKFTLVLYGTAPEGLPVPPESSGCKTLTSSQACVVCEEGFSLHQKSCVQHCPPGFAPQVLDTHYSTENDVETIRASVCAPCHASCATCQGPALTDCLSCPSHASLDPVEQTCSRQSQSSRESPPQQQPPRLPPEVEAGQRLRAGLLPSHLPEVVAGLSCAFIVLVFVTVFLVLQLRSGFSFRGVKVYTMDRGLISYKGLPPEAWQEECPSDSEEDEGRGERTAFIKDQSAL

| Sequence | furin cleavage Z-score (7.5 min) | furin cleavage Z-score (15 min) | furin cleavage Z-score (30 min) |
| --- | --- | --- | --- |
| CADLSDGSWSAGNASASA [HC1360] | -0.871 (inactive) | -1.27 (inactive) | -0.416 (inactive) |
| CARRQVWKRRAGNASASA [FS-1161] | 0.586 (inactive) | 4.58 (active) | 4.41 (active) |
| CARRIRFVGRAGNASASA [FS-3261] | 0.201 (inactive) | 1.15 | 3.25 |
| CARRLRDKRRAGNASASA [FS-713] | 0.73 (inactive) | 2.01 | 1.44 |
| CAGWFTAGYSAGNASASA [HC1645] | 0.812 (inactive) | -0.589 (inactive) | 0.435 (inactive) |
| CAEVVTSTYVAGNASASA [HC2229] | 0.886 (inactive) | 0.18 (inactive) | 0.589 (inactive) |
| CAEVVCSTWVAGNASASA [HC134] | -0.675 (inactive) | -0.0617 (inactive) | -0.318 (inactive) |
| CAVHHRPKRGAGNASASA [FS-309] | 12 (active) | 10.8 (active) | 9.72 (active) |
| CAYDCRCKRGAGNASASA [FS-899] | 0.698 (inactive) | 0.0271 (inactive) | 1.85 |
| CAILHRQKRGAGNASASA [FS-665] | 12.5 (active) | 12.9 (active) | 9.04 (active) |
| CAEVPCHRPMAGNASASA [HC2406] | -0.721 (inactive) | 1.03 | -0.487 (inactive) |
| CARCDLEDRDAGNASASA [HC486] | 1.03 | -0.684 (inactive) | -1.47 (inactive) |
| CAVQNEITLTAGNASASA [HC976] | -0.158 (inactive) | -0.101 (inactive) | 0.696 (inactive) |
| CAVVCISMSYAGNASASA [HC85] | -1.62 (inactive) | -2.02 (inactive) | -0.461 (inactive) |
| CAEPHRARRGAGNASASA [FS-1451] | 5.81 (active) | 5.59 (active) | 6.2 (active) |
| CARGCRARRGAGNASASA [FS-1060] | 3.97 (active) | 3.87 (active) | 2.93 |
| CAQRRRARRGAGNASASA [FS-850] | 2.4 | 2.13 | 0.325 (inactive) |
| CAQTPCSAHLAGNASASA [HC2482] | -0.0432 (inactive) | 0.702 (inactive) | 2.39 |
| CASTPCSAHKAGNASASA [HC2574] | -0.715 (inactive) | 0.189 (inactive) | -1.56 (inactive) |
| CATSRSACQRAGNASASA [HC1391] | 0.0948 (inactive) | 0.314 (inactive) | 0.239 (inactive) |
| CARFKRKDRMAGNASASA [FS-2553] | 4.28 (active) | 3.52 (active) | 4.13 (active) |
| CARKKRKSPKAGNASASA [FS-2268] | 0.83 (inactive) | 2.91 | 2.06 |
| CARSKRIAGKAGNASASA [FS-2811] | 0.535 (inactive) | -0.714 (inactive) | 0.638 (inactive) |
| CATTKRDAGKAGNASASA [FS-2474] | -0.152 (inactive) | -0.387 (inactive) | 0.96 (inactive) |

| Sequence | furin cleavage Z-score (7.5 min) | furin cleavage Z-score (15 min) | furin cleavage Z-score (30 min) |
| --- | --- | --- | --- |
| CARICRDIPKAGNASASA [FS-2029] | 3.76 (active) | 5.68 (active) | 4.88 (active) |
| CARFKRAAGKAGNASASA [FS-2259] | 11.2 (active) | 12.2 (active) | 9.21 (active) |
| CARFKRKLPKAGNASASA [FS-1948] | 0.844 (inactive) | 1.94 | 3.55 (active) |
| CARPGRKDRRAGNASASA [FS-1067] | 0.778 (inactive) | 1.1 | 0.538 (inactive) |
| CAREGRDGPKAGNASASA [FS-2003] | 0.305 (inactive) | -0.0392 (inactive) | -2.05 (inactive) |
| CAVRVCEKMAAGNASASA [HC1454] | -0.509 (inactive) | -1.63 (inactive) | -0.874 (inactive) |
| CAVVCCSMSLAGNASASA [HC2085] | -0.7 (inactive) | -0.0853 (inactive) | 0.456 (inactive) |
| CAACNWTRGEAGNASASA [HC482] | 0.0668 (inactive) | 0.0745 (inactive) | -0.647 (inactive) |
| CATTPYSGSWAGNASASA [HC57] | -0.402 (inactive) | -1.77 (inactive) | -1.07 (inactive) |
| CAVVCCSMSEAGNASASA [HC2092] | 0.169 (inactive) | -0.137 (inactive) | 0.14 (inactive) |
| CAGKLPATQLAGNASASA [HC286] | -0.891 (inactive) | 0.888 (inactive) | -0.728 (inactive) |
| CARFERAIGPAGNASASA [FS-2662] | 1.09 | 0.675 (inactive) | 1.32 |
| CARSNRFSWMAGNASASA [FS-3088] | 1.34 | 0.175 (inactive) | 0.252 (inactive) |
| CARFKRDPNQAGNASASA [FS-1891] | 5.07 (active) | 6.2 (active) | 6.47 (active) |
| CALTGRDKNQAGNASASA [HC684] | -0.69 (inactive) | -0.684 (inactive) | -0.181 (inactive) |
| CARFKRLACMAGNASASA [FS-2488] | 1.67 | 1.17 | 4.11 (active) |
| CATFDRLQVLAGNASASA [HC1397] | -1.63 (inactive) | -1.93 (inactive) | -0.453 (inactive) |
| CARAQRSPQQAGNASASA [FS-2129] | -0.476 (inactive) | 0.539 (inactive) | 1.62 |
| CARSWRLACEAGNASASA [FS-2610] | -1.13 (inactive) | -1.31 (inactive) | -0.906 (inactive) |
| CARFKRLADMAGNASASA [FS-2489] | 2.25 | 3.3 | 4.96 (active) |
| CARFKRAIFQAGNASASA [FS-3154] | 3.12 | 6.07 (active) | 9.35 (active) |
| CARFKKLADMAGNASASA [FS-2414] | -1 (inactive) | -2.01 (inactive) | 0.965 (inactive) |
| CAQEKRSVFQAGNASASA [FS-2249] | -0.752 (inactive) | 1.01 | 0.632 (inactive) |
